Screening data as filed in PubChem.
Mtb bLac sens: beta-lactam sensitization of Mtb H37Rv, H37Rv; AID 434955, 2010; inhibition, % at 25 µM; M. tuberculosis H37Rv growth with meropenem, percent inhibition; 0.27% of 330,000 active;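 further: growth measured after seven days incubation then overnight dye step; 0% = bacteria only wells and 100% = bacteria with antibiotic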
CCHF vOTU inh: CCHFV vOTU protease inhibitors, primary screen, biochemical, Pep-AMC substrate, fluorescence; Crimean-Congo hemorrhagic fever virus L polyprotein viral ovarian tumor (vOTU) protease …; inhibition, % at 11.5 µM; 0.55% of 370,000 active; AID 651958, 2012; in the data active means inhibition above about 30%; further: 0% = vehicle wells with enzyme and 100% = no enzyme wells
Mtb hypoxia rep: PubChem AID 1159583 | M. tuberculosis hypoxia-regulated fluorescent reporter, fluorescence | fluorescence inhibition, % (no concentration beside the values) | 0.1% of 300,000 active; in the data active means fluorescence inhibition mostly above about 23%, no sharp cut-off; inactive means mostly below about 17%
RecA intein inh: Mtb RecA intein splicing inhibitors, primary screen, biochemical, fluorescence, HTS; Protein RecA (Mycobacterium tuberculosis (strain ATCC 25618 / H37Rv)), P9WHJ3; cell-free RecA intein splicing; inhibition, % (test concentration not listed); 0.75% of 290,000 active; in the data active means inhibition above about 30%; inconclusive means no clear call, values can overlap the other calls;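 further: 0% = vehicle wells and 100% = reference inhibitor control wells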
PfHsp40 yeast: rescue of yeast from PfHsp40 toxicity, primary screen, S. cerevisiae, ATP luminescence | growth rescue, % at 12.5 µM | S. cerevisiae expressing PfHsp40, growth rescue | AID 504582, 2011 | 0.68% of 340,000 active; in the data active means growth rescue above about 28%, passing the limit was not always enough; inconclusive means no clear call, values can overlap the other calls;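 further: yeast W303a lacking pdr1 and pdr3 grown in galactose medium; growth measured after three days at 30 °C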
GFP chromophore: counter-screen: blocks GFP chromophore formation, dose response, counter-screen, biochemical, fluorescence, homogeneous | shares compounds with RecA intein inh | cell-free GFP chromophore formation | EC50, µM | 83% of 2,100 active
* hit, by the source's call; u = inconclusive; x = no result shown. Most compounds without a hit are left out; they make up all but 1.7% or so of the library. Unless noted, how the calls were made is not given here.

SMILES	Mtb bLac sens	CCHF vOTU inh	Mtb hypoxia rep	RecA intein inh	PfHsp40 yeast	GFP chromophore
COC(=O)c1cc2c(cc1[N+](=O)[O-])OCO2	3	-4	14	-3	-2	x
O=C(O)C=CC(=O)Nc1ccc(OC(F)(F)Cl)cc1	x	x	6	x	x	x
S=c1[nH]nc(-c2cccs2)n1N=Cc1cccs1	x	x	7	x	x	x
COc1ccc(-n2cccc2C=C2C(=N)N3N=C(C(C)C)SC3=NC2=O)cc1	x	x	0	x	x	x
Cc1cc(C(=O)CCl)c(C)n1CCc1ccc(Cl)cc1	100	-1	19	62*	0	21*
O=C(O)C1=NN(c2cc(Cl)c(S(=O)(=O)O)cc2Cl)C(=O)C1	x	9	16	x	2	x
CCCSc1cc(NCCOC(=O)CCC)c([N+](=O)[O-])c2nonc12	100	11	13	60*	5	9.9*
O=c1cc(-c2ccccc2)[nH][nH]1	9	10	11	97*	0	2.2*
C/C(CC(=O)Nc1ccc(Cl)cn1)=N\NC(=O)Cc1cccs1	-2	0	x	62*	-1	37*
Cc1ccccc1OCC(=O)Nc1ccccc1N1CCCCC1	x	-8	16	32*	0	>38
O=c1cc(-c2ccccc2)[nH]n1-c1ccc([N+](=O)[O-])cc1	-4	x	-1	46*	-1	30*
CC1CCC2(CC1)NC(=O)N(CC(=O)N1CCc3ccccc3C1)C2=O (stereo unspecified)	1	0	13	-3	1	x
CNC(=O)C(=O)NN=Cc1ccccn1	x	x	-5	x	x	x
Oc1ccc(Nc2nc(-c3ccc4ccccc4c3)cs2)cc1	93	-4	-1	34*	0	20*
O=C1/C(=C/c2cccc([N+](=O)[O-])c2)CCc2ccccc21	33	19	13	45*	8	29*
CC(C)c1ccc(S(=O)(=O)/N=C2\C=C(NS(=O)(=O)c3ccccc3)C(=O)c3ccccc32)cc1	14	68*	20	45*	2	6.7*
Cc1ccc(NC(=O)C2=C(c3ccccc3)S(=O)(=O)CCS2(=O)=O)cc1	7	5	14	94*	1	1.9*
COc1cccc2c1C(=O)c1c(O)c3c(c(O)c1C2=O)C[C@@](O)(C(=O)CO)C[C@@H]3O[C@H]1C[C@H](N)[C@@H](O)[C@H](C)O1	94	x	x	-7	11	x
COC(=O)CS(=O)(=O)c1nnc([C@H](Cc2ccccc2)NC(=O)OC(C)(C)C)o1	-7	11	x	69*	0	14*
CCN1C(=O)/C(=C/C=C2/SCCN2C)SC1=S	5	9	x	-1	0	x
COc1ccc(S(=O)(=O)N(C)CC2Oc3c(NC(=O)NC4CCCCC4)cccc3C(=O)N(C(C)CO)CC2C)cc1 (stereo unspecified)	x	x	6	x	x	x
CC(/C=C1\SC(=S)N(NC(=O)c2ccc(C)cc2)C1=O)=C\c1ccccc1	7	x	8	1	0	x
CN1CCN(S(=O)(=O)c2ccc(Sc3nnnn3-c3ccccc3)c([N+](=O)[O-])c2)CC1	49	-6	17	15	-1	x
CC(C)c1[nH]nc2c1C1(CCN(Cc3ccccc3)CC1)C(C#N)=C(N)O2	1	3	6	68*	-1	21*
COC(=O)C1=C(c2ccc(-c3ccccc3)c(F)c2)CC2CCC1N2C(=O)NCCO (stereo unspecified)	x	x	1	x	x	x
SMILES	Mtb bLac sens	CCHF vOTU inh	Mtb hypoxia rep	RecA intein inh	PfHsp40 yeast	GFP chromophore
Cc1ccc2c(c1)N(C(=O)CSc1nncn1C)C(C)(C)c1ssc(=S)c1-2	-1	26	x	39*	-1	14*
O=C(NN=Cc1ccncc1)c1ccccc1	x	x	12	x	x	x
Nc1cc(N)c(OCC(F)(F)F)cc1OCC(F)(F)F	-18	x	16	92*	-1	7.6*
CCOC(=O)Cc1[nH]nc2c1C(c1cccc(OC)c1OC)C(C#N)=C(N)O2 (stereo unspecified)	-3	0	x	45*	0	>38
CCC(=O)N(CC)C1=C(O)c2ccccc2C(=O)C1=O	-7	11	0	73*	1	12*
CCOC(=O)c1sc2nc(CC(=O)OC)nc(NCCN3CCOCC3)c2c1C	x	-3	-1	-1	1	x
CN(C)c1ccc(C=C(C(=O)c2ccc(Cl)cc2Cl)n2cncn2)cc1	x	x	17	x	x	x
